ALR inh – human ALR oxidase inhibition via reduced H2O2 | purified ALR, DTT oxidation, H2O2 HRP-luminol luminescence | actives 3.8% (n = 290,000) | P55789 | inhibition, % (test concentration not listed) | AID 485317;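 active = mean replicate inhibition above about 79%, with every replicate also reaching it, limit read from the data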
Target sequence (P55789 whole entry, looked up): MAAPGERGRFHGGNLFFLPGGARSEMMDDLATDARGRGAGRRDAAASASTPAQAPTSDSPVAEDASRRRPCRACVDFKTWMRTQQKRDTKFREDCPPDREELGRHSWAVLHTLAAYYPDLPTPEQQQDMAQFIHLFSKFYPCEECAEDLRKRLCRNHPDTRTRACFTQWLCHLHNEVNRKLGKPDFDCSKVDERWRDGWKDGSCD
HIF activator – HIF pathway transcriptional activation | U2OS HRE-luciferase reporter, luminescence; normalized: DMSO 0%, desferrioxamine 100% | activation, % at 7.5 µM (by protocol) | actives 0.32% (n = 300,000) | AID 1910;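 active = mean activation of at least 10% of the iron chelator positive control signal, with at least half of replicates also reaching 10%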
SUMO Mot1 rescue – blocks SUMOylation pathway, rescuing yeast Mot1-301 growth; actives 1% (n = 320,000); growth rescue, % at 18.8 µM; S. cerevisiae Mot1-301 growth rescue, ATP luminescence, 38.5C; percent above DMSO median, 100 means doubled;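 active = every valid replicate shows activation above 250% relative to neutral control wells; inactive = the rest, any valid replicate at or below 250%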;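 also: OY570 slx delta 5 strain wells were the positive control but not used for scaling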
PfM18AAP inh-1 – blocks P. falciparum M18 aspartyl aminopeptidase | actives 1.2% (n = 290,000) | recombinant PfM18AAP, H-Glu-NHMec fluorogenic cleavage | inhibition, % at 7.35 µM;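 active = inhibition above the campaign mean inhibition over all tested compounds plus 3 SD, cut at about 28% in these data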;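 also: 0% = plate median of test compound wells and 100% = 2 mM ZnCl2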
PfM18AAP inh-2 – PfM18AAP inhibition, confirmation. shares compounds with PfM18AAP inh-1. recombinant PfM18AAP, H-Glu-NHMec fluorogenic cleavage. inhibition, % at 7.35 µM. actives 28% (n = 2,400). AID 2170;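 active = mean inhibition over replicate wells above the hit cutoff set for the earlier primary screen, cut at about 29% in these data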;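 also: 0% = median of test compound wells and 100% = 2 mM ZnCl2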
CTSL1 counter – Cathepsin L (human) inhibition, confirmation | AID 2178 | inhibition, % at 5.96 µM | purified cathepsin L1, Z-Leu-Arg-MCA fluorescence | 2,400 tested, under 10 active | shares compounds with PfM18AAP inh-1;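 active = average inhibition across replicates above the hit cutoff set in the earlier primary screen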;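 also: 0% = median of test compound wells and 100% = Z-Phe-Ala-diazomethylketone 1 µM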
An asterisk follows results filed as active; x = no result shown. Hits are enriched below; roughly 5.3% of the tested compounds scored in any of these assays.

SMILES	ALR inh	HIF activator	SUMO Mot1 rescue	PfM18AAP inh-1	PfM18AAP inh-2	CTSL1 counter
O=c1cc2oc3cc(O)c(O)cc3c(-c3ccccc3[N+](=O)[O-])c-2cc1O	4.1	-5.3	-47.0	59.4*	48.8*	-1.3
O=C(c1c(F)cccc1F)N1CCN=C1SCc1ccccc1	4.6	-0.2	-0.9	-8.2	x	x
COc1ccc(S(=O)(=O)N2CCN(CC(=O)c3ccc(O)c(O)c3)CC2)cc1	98.9*	0.1	16.1	71.6*	40.6*	0.0
O=C1OC(Nc2ccc3c(c2)OCO3)c2ccccc21 (stereo not given)	99.1*	0.2	-2.1	45.3*	21.5	3.7
Cc1cc(C)n2nc(C(=O)OCC(=O)N(C)CC(=O)Nc3ccccc3Cl)nc2n1	-4.5	0.6	192.5	x	x	x
Cc1ccc(NC(=O)CN(C)C2CCCCC2)cc1Br	4.5	-0.9	-13.4	5.1	x	x
O=C(NNc1ccccc1[N+](=O)[O-])Nc1ccc(F)cc1	x	-7.1	x	37.8*	1.0	3.6
Cc1ccn2cc(-c3ccc(O)c(O)c3)nc2c1	99.0*	29.6*	3.1	71.5*	51.3*	-7.7
Cc1ccc(NC(=O)C2CC(=O)N/C(=N/N=C/c3ccco3)S2)cc1 (stereo not given)	-2.6	0.0	-6.4	-0.5	x	x
O=S(=O)(c1cccc(-c2cn3cccnc3n2)c1)N1CCCCCC1	-3.0	0.0	6.8	5.1	x	x
C=CCc1cccc(/C=N/c2ncn[nH]2)c1O	x	-0.8	-12.1	57.0*	43.0*	-4.0
COc1ccccc1-n1c(CNC(=O)c2cccs2)n[nH]c1=S	38.7	-0.1	-5.1	36.5*	-10.5	-7.1
CCCCCC(=O)NC(=S)Nc1cccc(-c2nc3ncccc3o2)c1	x	0.1	-0.2	-5.9	x	x
C[C@H](CO)N1C[C@H](C)[C@@H](CN(C)CC2CCCCC2)Oc2c(NC(=O)CCC(F)(F)F)cccc2C1=O	-17.3	x	4.9	x	x	x
CN(/N=C\c1ccc(O)c(O)c1)c1nc(-c2ccccc2)cc(-c2ccccc2)n1	51.0	0.2	-2.8	50.1*	24.2	-2.6
COCc1[nH]nc2c1C(c1cc(OC)c(O)c(OC)c1)C(C#N)=C(N)O2 (stereo not given)	10.6	0.4	19.8	37.6*	-4.3	4.7
CC(=O)Nc1cccc(NC(=O)CSc2nnc3ccc(-c4cccnc4)nn23)c1	-11.2	-33.3	737.7	x	x	x
Cc1cccc2sc(NNC(=O)c3ccc(S(=O)(=O)N4CCCC(C)C4)cc3)nc12 (stereo not given)	x	0.2	1.5	37.6*	-24.5	1.8
COc1ccccc1C(=O)NCC(=O)OC(C)C(=O)N1CCOCC1 (stereo not given)	14.5	-0.6	0.4	x	x	x
CCSc1ccccc1C(=O)Nc1ccc(S(=O)(=O)NC(C)=O)cc1	95.6*	-0.2	-13.0	32.0*	-33.4	5.1
CCN(CC)C(=O)CSc1nc2ccccc2c(=O)n1-c1cccc(OC)c1	x	-1.1	-1.9	5.5	x	x
CCOc1cccc(C(=O)N/N=C/c2coc3ccccc3c2=O)c1	27.4	0.5	0.2	-6.7	x	x
Cc1cccc2sc(NNC(=O)c3ccc(S(=O)(=O)N4CCc5ccccc5C4)cc3)nc12	-21.7	13.5*	7.2	36.6*	-42.4	-1.6
O=C(N/N=C/c1cccc([N+](=O)[O-])c1)c1cc[n+](CCO)cc1	-6.9	0.1	9.7	-5.1	x	x
O=C(c1cccc2nccnc12)N1CCCC(Nc2ccc(F)c(F)c2)C1 (stereo not given)	7.0	-0.1	-24.2	-1.5	x	x
SMILES	ALR inh	HIF activator	SUMO Mot1 rescue	PfM18AAP inh-1	PfM18AAP inh-2	CTSL1 counter
COC(CN(C)C(C(=O)NC1CCCCC1)c1ccccc1)OC (stereo not given)	-1.1	-0.8	0.6	0.0	x	x
C=CCc1c(C)nc(C)nc1N/N=C/c1ccccc1O	41.8	1.2	4.7	49.4*	-35.5	2.6
CCOc1ccccc1NC(=O)CSc1nnc(-c2ccccn2)n1Cc1ccco1	19.4	-0.1	2.5	-23.8	x	x
C/C(=N/NS(=O)(=O)c1cccc([N+](=O)[O-])c1)c1ccncc1	-6.9	0.1	70.0	44.3*	4.0	-4.0
FC(F)Oc1ccc(/C=N/n2c(Cc3ccc(Br)cc3)n[nH]c2=S)cc1	65.0	0.6	-0.6	46.1*	-4.7	-0.2
CCOC(=O)c1ccc(N2CSC3=C(C#N)C(c4cccs4)CC(=O)N3C2)cc1 (stereo not given)	15.1	1.0	-9.4	31.9*	-8.0	5.7
CCCCn1c(N)c(N(CCOC)C(=O)C2CCN(S(=O)(=O)c3ccccc3)CC2)c(=O)[nH]c1=O	-2.9	0.3	-5.0	x	x	x
O=C(COc1ccc2ccccc2c1Br)Nn1cnnc1	-35.0	-0.1	32.9	56.2*	37.1*	-2.3
